HP1b binding inh: HTS for Inhibitors of HP1-beta Chromodomain Interactions with Methylated Histone Tails; Chromobox protein homolog 1 (Homo sapiens), P83916; AlphaScreen HP1-beta / biotin-H3K9me3 peptide binding; Potency, µM (series often up to 114 µM), hits mostly inhibitors; 0.56% of 390,000 active; AID 540317, 2011; also: nearly all actives have a fitted effect of over 70% in size
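HP1-beta protein (50 nM final) preincubated 30 min at room temperature with biotinylated H3(1-18)K9me3 peptide (50 nM) in PBS pH 7.4, 0.01% Tween-20, then compound added for 30 min. AlphaScreen streptavidin donor/nickel chelate acceptor beads (10 ug/mL final), 30 min dark, luminescence read.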
JMJD2A Tudor: qHTS Assay for Inhibitors of JMJD2A-Tudor Domain | Lysine-specific demethylase 4A (Homo sapiens), O75164 | AlphaScreen JMJD2A-Tudor / H3K4me3 peptide binding | Potency, µM (series often up to 114 µM), hits mostly inhibitors | 4.4% of 390,000 active; also: nearly all actives have a fitted effect of over 50% in size
G9a inh: qHTS Assay for Inhibitors of Histone Lysine Methyltransferase G9a; Histone-lysine N-methyltransferase EHMT2 (Homo sapiens), Q96KQ7; G9a H3K9 monomethylation, AlphaScreen, 2 h; Potency, µM (highest dose often 102 µM), most hits filed as inhibitors; 8.8% of 350,000 active; AID 504332, 2011; also: nearly all actives have a fitted effect of over 75% in size
Target sequence (Q96KQ7 913-1193 limits assumed): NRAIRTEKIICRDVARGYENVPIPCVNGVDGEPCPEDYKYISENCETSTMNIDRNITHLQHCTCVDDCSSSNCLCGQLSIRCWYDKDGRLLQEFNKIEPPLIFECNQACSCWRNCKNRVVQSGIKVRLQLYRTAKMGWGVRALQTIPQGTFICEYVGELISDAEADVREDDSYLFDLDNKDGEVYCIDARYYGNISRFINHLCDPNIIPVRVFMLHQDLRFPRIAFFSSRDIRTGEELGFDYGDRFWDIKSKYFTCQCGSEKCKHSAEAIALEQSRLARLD
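AlphaScreen detection with an anti-monomethyl H3K9 antibody quantified product after a 2 h room-temperature reaction containing 500 nM biotinylated H3K9 peptide, 20 µM SAM and 20 nM enzyme, which had been preincubated 15 min with compound.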
PLK1 PBD inh: qHTS for Inhibitors of PLK1-PDB (polo-like kinase 1 - polo-box domain): Primary Screen. Serine/threonine-protein kinase PLK1 (Homo sapiens), P53350. Plk1 PBD binding of FITC phosphopeptide, fluorescence polarization. Potency, µM, hits mostly inhibitors. 2.8% of 360,000 active; also: series mostly up to about 57 µM; nearly all actives have a fitted effect of over 65% in size
PI5P4K alpha inh: qHTS for Inhibitors of phosphatidylinositol 5-phosphate 4-kinase (PI5P4K). 1.2% of 330,000 active. Phosphatidylinositol 5-phosphate 4-kinase type-2 alpha (Homo sapiens), P48426. PI5P4Kalpha enzyme, ADP-Glo luminescence, 60 min; active compounds read low. max response, %; active = max response of -50% or lower; inconclusive = between -30% and -50%; inactive = -30% or higher; also: value at the top dose of about 77 µM
Target sequence (P48426 whole entry, looked up): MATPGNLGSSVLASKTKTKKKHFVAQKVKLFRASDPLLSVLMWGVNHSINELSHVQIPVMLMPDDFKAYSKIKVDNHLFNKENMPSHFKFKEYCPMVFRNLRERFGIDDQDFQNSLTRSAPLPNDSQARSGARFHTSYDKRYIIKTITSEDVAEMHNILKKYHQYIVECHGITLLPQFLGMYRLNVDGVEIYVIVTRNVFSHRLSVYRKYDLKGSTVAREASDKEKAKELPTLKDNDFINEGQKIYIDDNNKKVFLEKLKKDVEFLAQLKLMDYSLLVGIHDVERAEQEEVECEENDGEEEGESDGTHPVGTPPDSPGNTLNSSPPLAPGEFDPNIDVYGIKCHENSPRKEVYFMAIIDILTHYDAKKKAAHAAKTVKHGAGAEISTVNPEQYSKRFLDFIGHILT
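Quantitative HTS of the MLSMR library against PI5P4Kalpha with substrate. ATP added last at 5 microM final; room temperature, 60 minutes. Remaining ATP depleted, ADP converted and read as luminescence.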
BAZ2B inh: qHTS Assay for Inhibitors of BAZ2B; Potency, µM (highest dose often 114 µM), actives largely listed as inhibitors; 4.4% of 360,000 active; AlphaScreen BAZ2B-H3K14Ac peptide displacement; Bromodomain adjacent to zinc finger domain protein 2B (Homo sapiens), Q9UIF8; also: nearly all actives have a fitted effect of over 60% in size
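Multi-concentration screen (max 110 uM) measuring displacement of acetylated histone H3 peptide from BAZ2B by AlphaScreen, using 50 nM protein, 50 nM peptide and 10 ug/mL streptavidin donor plus Ni-chelate acceptor beads.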
A number is an active result; – = inactive; ? = inconclusive; · = not tested or not shown; [ ] = remark or other dose. This is a sample that favours compounds with a hit; in the whole collection about 12% have one here. Unless noted, calls follow the shape of the dose curve; as a rule, active = well fitted curve in the direction sought with a large enough effect; inconclusive = small, poorly fitted or top-dose-only effect, or another doubt; inactive = no such curve, though single readings can be large; an effect the other way counts as inactive or inconclusive.

SMILES | HP1b binding inh | JMJD2A Tudor | G9a inh | PLK1 PBD inh | PI5P4K alpha inh | BAZ2B inh
O=C(NCCN1CCN(C(=O)c2ccc(F)cc2)CC1)c1ccc(F)cc1 | – | – | – | – | – | –
CCOc1cc2[nH]c(=S)n(CCN3CCCCC3CC)c(=O)c2cc1OCC (stereo unspecified) | – | – | 56µM | – | – | –
O=C(O)CSc1c(Cl)c(=O)oc2ccc(Cl)cc12 | · | · | · | – | – | ·
COc1cccc(CN(C)C(=O)c2ccc(NS(=O)(=O)c3ccc4[nH]c(=O)[nH]c4c3)cc2)c1OC | – | – | – | – | – | –
O=C(Nc1ccc2c(c1)nc1n2CCSC1)c1ccccc1 | – | – | ? | – | – | –
CCCC(=O)c1cc(F)c(N2CCOCC2)cc1C | – | – | – | 24µM | · | –
COc1cc(/C=C(\C#N)C(=O)Nc2cccc3ncccc23)ccc1O | · | · | · | · | · | –
Cc1ccc(NS(=O)(=O)c2cc(C(=O)N3CCN(CCO)CC3)ccc2C)cc1 | – | 79µM | 2µM | – | – | 50µM
CC(C)CCCC(C)CCCC(C)CCCCC(C)CCCC(C)CCCC(C)C (stereo unspecified) | · | · | – | · | · | ·
O=c1c2ccccc2oc2nc(-c3ccco3)n(Cc3ccccc3)c(=O)c12 | – | – | ? | – | – | 56µM
COc1ccc(-c2cc(C(F)(F)F)nc(SCC(=O)Nc3ccc(O)cc3)n2)cc1OC | – | – | – | · | · | –
Cc1ccc(-c2nnc(Nc3ccccc3)c3ccccc23)cc1S(=O)(=O)N1CCN(C)CC1 | – | – | ? | · | · | –
Fc1cccc(CNC2CCN(CCc3ccccc3)CC2)c1 | – | – | – | – | – | –
Cc1ccc(/C=C2\SC(=S)N(CCCC(=O)Nc3ccc(O)cc3)C2=O)cc1 | – | – | – | – | – | –
NC(=O)C1CCN(c2nc(-c3ccccc3F)cs2)CC1 | – | – | –[12.7 µM] | · | · | ?
Cc1[nH]n(-c2ccccc2)c(=O)c1C(c1ccc(C(=O)O)cc1)c1c(C)[nH]n(-c2ccccc2)c1=O | – | – | – | 8.44µM | – | –
Cc1nc(SCC(=O)N2CCN(C(=O)c3cccs3)CC2)c2c(C)c(C)sc2n1 | – | – | 17.8µM | – | – | –
CSc1cc(-c2ccccc2)n(Cc2ccc(Cl)cc2Cl)c(=O)c1C#N | – | –[11.4 µM] | – | 3.4µM | – | –
COc1cccc(Cn2c(=O)c(-c3ccccc3)nc3cncnc32)c1 | · | · | –[0.501 µM] | · | · | ·
CCCn1c(SCC(=O)Nc2cc(S(=O)(=O)N3CCOCC3)ccc2OC)n[nH]c1=O | – | – | 3.2µM | 30µM | – | –
CCOC(=O)C1(C)CCN1C(=O)c1ccccc1C(F)(F)F (stereo unspecified) | · | · | · | – | – | ·
O=C(Cn1cnc2c(OCc3ccccc3)ncnc21)NCc1ccccc1 | – | ? | · | 23.8µM | – | ·
Cc1ccc(C(=S)N2CCCCCC2)cc1 | – | – | 10µM | ? | – | –
Cc1ccc(Nc2sc(C(=O)c3ccccc3)c(N)c2S(=O)(=O)c2ccccc2)cc1Cl | – | – | – | · | · | –
Cc1ccc(OCC(=O)NCCCNC(=O)c2ccncc2)cc1 | – | – | 31.6µM | – | – | –
SMILES | HP1b binding inh | JMJD2A Tudor | G9a inh | PLK1 PBD inh | PI5P4K alpha inh | BAZ2B inh
CCN(CC)S(=O)(=O)c1ccc(NCc2ccccn2)nc1 | – | 71µM | 28µM | – | – | ?
CC(=O)N(Cc1cc(=O)[nH]c2ccccc12)c1ccc(C)cc1 | – | – | 32µM | – | – | –
COC(=O)[C@]12CCCCC=C1N(Cc1ccco1)C(=O)[C@H](CC(=O)NCC13CC4CC(CC(C4)C1)C3)C2 | · | · | · | – | – | ·
Cc1ccc(/C=N/Nc2nnc(Cc3ccccc3)c(=O)[nH]2)o1 | – | – | – | – | – | ?
Cc1ccc(NCc2ccc(Cl)nc2)c(NCc2ccc(Cl)nc2)c1 | – | – | 35µM | – | – | 35µM
O=C(Nc1ccc(F)cc1)C(CCc1ccccc1)N1CCN(C(=O)c2ccco2)CC1 (stereo unspecified) | · | · | · | – | – | ·
COc1ccc(Br)cc1S(=O)(=O)NNC(=O)c1c(C)nc2ccccn12 | – | –[11.4 µM] | 79µM | – | – | –
CC(=O)c1ccc2noc(-c3cccc(C)c3)c2c1 | – | – | 18µM | – | – | –
CCOC(=O)C1=C(CS(=O)(=O)c2ccc(F)c(C)c2)NC(=O)NC1c1ccc(O)c(O)c1 (stereo unspecified) | – | – | 25µM | – | – | ?
Cc1n[nH]c(=S)n1/N=C/c1ccc(-c2ccc(Cl)cc2)o1 | – | – | · | – | – | ·
COc1ccc(-c2csc(N3CCN(C(=O)c4ccccc4)CC3)n2)cc1 | – | ? | 28.2µM | – | · | ?
CCOCCCNC(=O)Cn1ncc2c([nH]c3ccc(C)cc32)c1=O | – | – | – | · | · | –
CC1=NN(c2ccc(Br)cc2)C(=O)/C1=C/c1cccs1 | – | ? | 7.1µM | 8.4µM | – | 4.5µM
CCCn1nc(C(=O)Nc2nc(-c3ccccn3)cs2)c2ccccc2c1=O | – | 56µM | –[12.7 µM] | – | – | ?
CCC1OC(C(C)C)Cc2[nH][nH]c(=O)c21 (stereo unspecified) | · | · | · | – | – | ·
CC(C)COc1ccc(-c2nn(-c3ccccc3)cc2/C=C2/SC(=S)N(CC(=O)O)C2=O)cc1 | 40µM | 45µM | 50µM | 21µM | – | 45µM
COc1cc(/C=C/CN2CCN(Cc3ccc(C)o3)C(CCO)C2)ccc1O (stereo unspecified) | – | – | 79µM | – | – | –
COc1ccc(C(C)C)cc1-c1cncc(NC(C)=O)n1 | · | · | · | – | – | ·
COc1cc(OC)cc(-c2nnc(SCC(=O)N3CCC(C)CC3)o2)c1 | – | – | 22µM | · | · | –
O=C(NCc1ccc(F)cc1)n1c(-c2ccccc2)c(P(=S)(c2ccccc2)c2ccccc2)c2ccccc21 | · | – | · | · | · | ·
O=C(CSc1n[nH]c(=O)[nH]c1=O)N/N=C/C=C\c1ccccc1 | – | –[11.4 µM] | – | 23.8µM | – | ·
Oc1cccc2cc3cccc(O)c3c(O)c12 | – | ? | ? | ? | – | 40µM
COc1ccc2c(ccc[n+]2CC(=O)c2ccc(C)cc2)c1 | – | – | · | – | – | –

Screens from PubChem.
